Measured values: PubChem BioAssay (NCI)
Compounds without any hit were thinned out: in the full panel of roughly 83,000, 20% have a hit.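 Compound tested at a single concentration for 48 hours in 96-well plates; a percent growth value below 10 was scored as active.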 Unmarked numbers belong to inactive results. Activity calls are given as the source filed them.

Tested on: SNB-19 CNS
Test: NCI-60 one-dose screen, 48 h (100 = growth as untreated, 0 = no growth, -100 = all killed)
Conditions: 10 µM unless noted
Method: Growth inhibition of the SNB-19 human tumor cell line is measured as a screen for anti-cancer activity. Cells are grown in 96 well plates and exposed to the test compound for 48 hours. Compounds are tested at a single concentration, which is 10^-5 M for most compounds. The reported endpoint is percent growth (GI% or GIPRCNT), where numbers from 0 - 100% represent growth inhibition, and numbers from -100% - 0 represent cell death. For example, a value of 40 represents 60% growth inhibition. A value of 0 means no net growth occurred over the course of the experiment. A value of -40 indicates 40% of cells at the beginning of the experiment died by the end of the experiment. A value of -100 means all cells are dead at the end of the experiment.
NCI-60 Human Tumor Cell Lines Screen was performed using the standard one-dose NCI protocol, which is described in more detail at https://dtp.cancer.gov/discovery_development/nci-60/default.htm.
Compounds with GIPRCNT values below 10 were considered active. Activity score was based on GIPRCNT using the following formula: […]
Score is 0 for GIPRCNT values of 100 or above, 50 for GIPRCNT values of 0, and 100 for GIPRCNT values of -100.

How did the growth turn out when CC(=O)Nc1ccc(/C=N/N2CCCCCC2)cc1 was run?
The growth was 91.8%.

CNC(=O)c1c(NC(=O)c2cccc(C(F)(F)F)c2)sc2c1CCC(=O)C2 was tested. Which growth did it give?
Its growth is 13.8%.

CC(C)C/C=C/C=C/C(=O)N[C@@H](CC(N)=O)C(=O)N[C@@H]1C(=O)N[C@H](c2ccc(O)cc2)C(=O)N[C@H](CCCN)C(=O)N[C@H]([C@@H](C)O)C(=O)N[C@H](c2ccc(O)cc2)C(=O)N[C@H](c2ccc(O)cc2)C(=O)N[C@H]([C@H](C)O)C(=O)N[C@H](Cc2ccccc2)C(=O)N[C@H](CCCN)C(=O)N[C@H](c2ccc(O[C@H]3O[C@@H](CO)[C@@H](O)[C@@H](O)[C@H]3O[C@@H]3O[C@H](CO)[C@H](O)[C@H](O)[C@@H]3O)cc2)C(=O)N[C@H]([C@H](C)O)C(=O)N[C@H](c2ccc(O)cc2)C(=O)NCC(=O)N[C@H](CC(C)C)C(=O)N[C@H](C)C(=O)N[C@H](c2ccc(O)c(Cl)c2)C(=O)O[C@@H]1C(N)=O was tested. Which growth did it give?
The growth was 21%.

CCOC(=O)C1=C(C(=O)OCC)N(c2cc(OC)c(OC)c(OC)c2)C(N)=C(C#N)C1c1cc(=O)[nH]c2ccccc12 (stereo not given) was tested. Which growth did it give?
Its growth is 98.4%.

How did the growth turn out when COc1ccc(-c2cnc(-c3ccncc3-c3cccc(OC)c3)o2)cc1 was run?
Its growth is 25.8%.

CC(C)CCC(=O)[C@@H](C)[C@H]1[C@@H](OC2OCC(O)C(O)C2NS(C)(=O)=O)C[C@H]2[C@@H]3CC=C4C[C@@H](O)CC[C@]4(C)[C@H]3CC[C@]12C (stereo not given in full) was tested. Which growth did it give?
The growth was 32.1%.

Which growth does the source give for CC(C)(CCc1ccccn1)C(=O)CCCc1ccccn1 here?
The growth was 94%.

For O=C1/C(=C/c2ccccc2)SC(=Nc2ccccc2)N1Nc1ccccc1, which growth is on record?
Its growth is 23.3%.

Which growth does the source give for CCCCSc1ncnc2c1ncn2C1CCCCO1 (stereo not given) here?
The growth was 103%.

Which growth does the source give for Cc1cc2nc(CN)[nH]c2cc1C here?
The growth was 102%.

How did the growth turn out when O=C(Nc1ccc(Br)cc1)Nc1cccc(Br)c1 was run?
The growth was 29.2%.

How did the growth turn out when COc1ccc(N=C2CSc3nnc(-c4cc(F)c(Cl)cc4Cl)n3N2)cc1 was run?
The growth was 0.21% (active).

Which growth does the source give for COc1ccccc1/C=N\Nc1ccc([N+](=O)[O-])cn1 here?
The growth was 103%.

How did the growth turn out when COc1cc(C2CC(c3cccc(Nc4ccnc5cc(Cl)ccc45)c3)=NN2C=O)cc(OC)c1OC (stereo not given) was run?
Its growth is 36.9%.

With CCC1=CC2CN(C1)Cc1c([nH]c3ccccc13)[C@@](C(=O)OC)(c1cc3c(cc1OC)N(C)[C@H]1[C@@](O)(C(=O)OC)[C@H](OC(C)=O)[C@]4(CC)C=CCN5CC[C@]31[C@@H]54)C2 (stereo not given in full) as the compound, how does the growth read?
The growth was 53.6%.

Which growth does the source give for CS(=O)(=O)c1ccc(C(=O)N2N=C(c3ccccc3)CC2c2ccc3c(c2)OCO3)cc1 (stereo not given) here?
Its growth is 103%.

For COc1ccc2c(c1)OC1=C(C(=O)OC1)C2c1cc(OC)c2c(c1)OCCO2 (stereo not given), which growth is on record?
The growth was 38.8%.

Which growth does the source give for CCCCCCCCN=C(NCCCCCCCC)SCc1cccc2ccccc12 here?
The growth was -88.4% (active).

With O=C1CCCN1C(O)CCN(Cc1ccccc1)Cc1ccc(Cl)cc1 (stereo not given) as the compound, how does the growth read?
Its growth is 104%.

With CC1CCCN(CCCCOc2ccc(-c3ccc(C#N)cc3)cc2)C1 (stereo not given) as the compound, how does the growth read?
Its growth is 95.3%.

How did the growth turn out when O=C(Nc1ccccc1)c1cc2ccccc2s1 was run?
Its growth is 99.7%.

With CCOC(=O)c1cc(C(=O)OCC)c(C)nc1C as the compound, how does the growth read?
Its growth is 103%.

For COc1cc(C)c(Cl)cc1C1=NN(c2ccc(S(N)(=O)=O)cc2)C(/C=C/c2ccccc2)C1 (stereo not given), which growth is on record?
The growth was 38.6%.

With O=C1SCN(Cc2ccccc2)CN1Cc1ccccc1 as the compound, how does the growth read?
Its growth is 108%.

How did the growth turn out when Clc1nnc2c3ccccc3ccn12 was run?
The growth was 110%.

O=C1CCCN1C1CCN2CCCc3cccc1c32 (stereo not given) was tested. Which growth did it give?
Its growth is 100%.

How did the growth turn out when CCN(CC)CCCC(C)Nc1ccnc2ccc(Oc3ccccc3)cc12 (stereo not given) was run?
Its growth is 89.4%.

Which growth does the source give for O=C(O)c1cc2cc(OCc3ccccc3)ccc2[nH]1 here?
Its growth is 86.4%.

COc1ccccc1-[n+]1cc(-c2ccc(-c3ccccc3)cc2)n2c1CCCCC2 was tested. Which growth did it give?
Its growth is 11.7%.

Which growth does the source give for COc1cc(-c2nc(-c3ccc(-c4nc5ccc(F)cc5[nH]4)cc3)no2)cc(OC)c1OC here?
Its growth is 73.1%.

COC(=O)CSc1ccc(Cl)cc1 was tested. Which growth did it give?
The growth was 103%.

CCCCCc1c(C)[nH]c(/C=C2\N=C(c3ccc[nH]3)C=C2Oc2ccc(OC)cc2)c1C was tested. Which growth did it give?
Its growth is -83.1% [100 µM] (active).

CCN1CCN(Cc2ccc(NC(=O)Nc3ccc(-n4ccc5c(NC(=O)c6ccccc6)nccc54)cc3)cc2C(F)(F)F)CC1 was tested. Which growth did it give?
Its growth is -14% (active).

How did the growth turn out when COc1ccc(/C=C(\C#N)c2cc(OC)c(OC)c(OC)c2)cc1 was run?
The growth was 43%.

How did the growth turn out when COc1ccc(/C(C)=N/NC(=O)CSc2nc3ccccc3c(=O)n2CCc2ccc(S(N)(=O)=O)cc2)cc1 was run?
The growth was 35.4%.

O=C(CCl)Nc1ccc2c(c1)C(=O)c1ccccc1C2=O was tested. Which growth did it give?
The growth was 36.9%.

How did the growth turn out when CC(C)(C)OC[C@@H]1N=C(c2ccc(Br)cc2)Nc2nc3ccccn3c2C1=O was run?
Its growth is 76.5%.

How did the growth turn out when CS(=O)(=O)c1ccc(C(=O)N/N=C/c2ccccc2Cl)cc1 was run?
The growth was 95.1%.

Which growth does the source give for CC1OC(n2c3ccccc3c3c4c(c5c6ccccc6[nH]c5c32)C(=O)N(CCN2CCOCC2)C4=O)CC(O)C1O (stereo not given) here?
Its growth is 21.5%.

Cc1cc(O)ccc1Sc1ccccc1[N+](=O)[O-] was tested. Which growth did it give?
Its growth is 91.6%.
